Source: PubChem BioAssay AID1346428 (National Center for Advancing Translational Sciences (NCATS), 2018)
Hit rate of the full screen: of about 48,000 compounds, about 1,200 (2.5%) were called active. Inconclusive results (about 2%) are left out. The entries come from a sample that favours actives as a whole. Unmarked numbers belong to inactive results.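 Rule for the calls: active = activation of at least 60% and not above a set upper limit (about 1 call in 100 departs from these limits); inconclusive = activation of 40% to 60%, or above that upper limit; inactive = activation under 40%.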

The compounds below were run against Probable G-protein coupled receptor 32 (Homo sapiens) (UniProt O75388) (assay: qHTS for Agonists of Human Resolvin D1 Receptor DRV1). Conditions: CHO-K1 GPR32 beta-arrestin PathHunter luminescence, 90 min; at 76.9 µM; hits give high values; zero percent set by DMSO-only wells.
Description: Endogenous resolution of inflammation is known to be transduced through various GPCRs and their natural mediators of lipid nature. Resolvin D1 (RvD1) is one of the active players in resolution of acute inflammation through regulation of anti-inflammatory pathways; it is known to enhance phagocytosis of human macrophages, limits neutrophils infiltration, etc. […] The search for GPR32-activating small molecules with anti-inflammatory effects similar to its natural omega-3 derivative ligand in order to use them as research tools for further studies of inflammation and its resolution was the goal of this screening project. For primary screening assay, we used CHO-K1 GPR32 beta-arrestin cell line (DiscoveRx, #93-0321C2A) and the PathHunter(R) beta-Arrestin Assay (DiscoveRx) which measures recruitment of beta-arrestin to the GPR32 and generates chemiluminescent signal. These engineered cells stably transfected with GPR32 co-express GPR32-fused small 42-amino acid fragment of beta-Gal called ProLinktrade mark, and […] -tagged beta-Arrestin fusion protein. When GPR32 is activated by a ligand, it stimulates binding of beta -Arrestin to ProLink-tagged GPR32, and two parts of beta-Gal complement forming a functional enzyme. Upon substrate (PathHunter(R) Detection reagent) addition, beta-Gal hydrolyzes it and generates a chemiluminescent signal.
The cells were thawed and plated in thawing media containing F-12 HAM (Invitrogen, #11765-054), 10% FBS (Invitrogen, #10082), 1x Glutamine, and 1x Pen/Strep onto the 175-mm flask for 24 hours. Then, thawing media was replaced with Growth media which contains 800microg/mL Geneticin (Invitrogen, #10131) and 300microg/mL Hygromycin B (Invitrogen, #10687) in addition to described above. For the assay, the cells were harvested at ~80% confluent stage with Cell Dissociation buffer (Gibco, #13151), and seeded at 2,500 cells/ 3microL/well in assay media (PathHunter(R) Cell Plating Reagent, DiscoverX, #93-0563R1B) using MultiDrop Combi dispenser (Thermo Scientific, Logan, UT) onto white solid bottom tissue culture-treated 1536-well plates (Greiner # 789173-F) and allowed to attach overnight at 37 degrees C, 95% humidity, 5% CO2, . Next, 23nL/well of compound solutions in DMSO were added with a Pin Tool (Kalypsis, San Diego, CA) to the assay plates. As the basal control (EC0), 23 nL/well of DMSO was used on each plate. The cells were incubated in the presence of compounds or DMSO for 90 minutes at 37 degrees C, 5% CO2. Subsequently, 1.5microL/well of PathHunter(R) Detection Reagent prepared per the manufacturer's instructions was added to the assay plates with BioRAPTR FRDtrade mark dispenser (Beckman Coulter, San Francisco, CA) and incubated for 1 hour at ambient temperature prior to the measurement of the luminescent signal on ViewLux(R) uHTS Microplate Imager (Perkin Elmer, Waltham, MA).

Chain of Probable G-protein coupled receptor 32 (Homo sapiens) (O75388 whole entry, looked up): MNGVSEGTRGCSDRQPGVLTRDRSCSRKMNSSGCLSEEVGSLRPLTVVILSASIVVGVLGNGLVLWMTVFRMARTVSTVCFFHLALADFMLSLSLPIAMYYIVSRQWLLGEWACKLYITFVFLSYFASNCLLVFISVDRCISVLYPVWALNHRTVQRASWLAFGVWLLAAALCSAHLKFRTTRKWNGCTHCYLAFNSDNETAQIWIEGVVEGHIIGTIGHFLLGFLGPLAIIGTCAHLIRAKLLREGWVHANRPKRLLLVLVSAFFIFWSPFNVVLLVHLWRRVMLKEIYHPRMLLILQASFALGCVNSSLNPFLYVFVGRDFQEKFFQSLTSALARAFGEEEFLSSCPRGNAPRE

Row | Structure (SMILES) | activation
1 | CC[N+]1(CCOC(=O)C(O)(c2ccccc2)c2ccccc2)CCCCC1 | -7.19%
2 | NCCc1ccc(S(=O)(=O)F)cc1 | 14.4%
3 | O=S(=O)(O)C(F)(F)C(F)(F)C(F)(F)C(F)(F)F | 94.8% (active)
4 | c1ccc2c(c1)[I+]c1ccccc1-2 | 85.7% (active)
5 | CCOC(=O)c1ncn2c1[C@@H]1CCCN1C(=O)c1cc(OC)ccc1-2 | -9.3%
6 | Cc1nnc(NC(=O)c2cccn(Cc3cccc(F)c3)c2=O)s1 | 23.9%
7 | C=CCN1CCC23c4c5ccc(O)c4O[C@H]2C(=O)CC[C@@]3(O)C1C5 (stereo not given in full) | -10.4%
8 | Nc1ccc([N+](=O)[O-])cc1 | -34.8%
9 | CC1N=C(N)OC1c1ccccc1 (stereo not given) | -12.2%
10 | CC1=C(C(=O)O)N2C(=O)[C@@H](N)[C@H]2SC1 | -12.7%
